# High-throughput results as filed in PubChem BioAssay.
# Rows were chosen to be rich in hits. Some 2.3% of all compounds tested hit in one or more screens of this group.
# ATXN2 expr inh: inhibitors of ATXN2 expression; AID 1745845; Potency, µM (series often up to 57 µM), inactives show at the top dose activity change, negative = inhibition, hits mostly inhibitors; 360,000 tested, 0.72% active; HEK-293 ATXN2-luciferase reporter, luminescence, 24 h; also: % is scaled to controls: 0 for no effect and ±100 for the full control effect; nearly all actives have a fitted effect of over 55% in size
#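 ATXN2-luciferase reporter cells (luciferase flanked by upstream and downstream ATXN2 gene portions) were treated 24 h at 37 °C with compounds at up to 57 uM. SteadyGlo luminescence gave expression; GF-AFC fluorescence gave viability.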
# HepG2 tox: counter-screen for TGF-b inhibitors: cytotoxicity in HepG2 cells; 410,000 tested, 0.76% active; HepG2 CAGA-GFP viability, ATP luminescence, 18 h; Potency, µM (top dose mostly 46.1 µM), inactives show at the top dose activity change, negative = cytotoxicity, actives largely listed as cytotoxic
#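 HepG2 CAGA-GFP cells (1000/well, DMEM with 1% FBS) received compound, then TGF-beta at 500 pg/mL final, and were incubated 18 hours at 37 degrees C. Viability was read by CellTiter-Glo luminescence. Media-only wells were set as complete cell-killing and DMSO as no toxicity.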
# ATXN viability: viability counter-screen for ATXN expression inhibitors. S2 cells (HEK-293 line with an ATXN2-luciferase reporter) viability, CellTiter-Fluor protease fluorescence, 24 h. Potency, µM (top dose mostly 56.7 µM), actives largely listed as cytotoxic. 400,000 tested, 0.49% active. AID 651635; also: nearly all actives have a fitted effect of over 40% in size
# TGFb SMAD3 inh: blocks TGF-b signaling. HepG2 CAGA-GFP TGF-b/SMAD3 reporter, GFP fluorescence, 18 h; TGF-beta stimulated, 500 pg/mL final. 410,000 tested, 1.2% active. AID 588855. Potency, µM (top dose mostly 46.1 µM), for inactives: at the highest dose activity, negative = inhibition, actives largely listed as inhibitors; also: % is scaled to controls: 0 for no effect and ±100 for the full control effect; nearly all actives have a fitted effect of over 65% in size
#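 HEPG2 CAGA-GFP cells (1000/well, DMEM with 1% FBS) were pre-incubated 2 h at 37 degrees C, given compound by pin tool, then stimulated with TGF-beta at 500 pg/mL final for 18 h before per-cell GFP fluorescence imaging.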
# * hit, by the source's call; i = inactive; ? = inconclusive; nt = no result shown. Calls follow the shape of the dose curve; as a rule, active = well fitted curve in the direction sought with a large enough effect; inconclusive = small, poorly fitted or top-dose-only effect, or another doubt; inactive = no such curve, though single readings can be large; an effect the other way counts as inactive or inconclusive. Potency is read from the fitted curve at half-maximal effect.
SMILES,ATXN2 expr inh,HepG2 tox,ATXN viability,TGFb SMAD3 inh
CCN(CC)c1cc(C)c2cc(NC(=O)/C=C/c3cc(OC)c(OC)c(OC)c3)ccc2n1,nt,10µM*,nt,16µM*
Cc1cccc(N2CCN(S(=O)(=O)c3ccc4c(c3)C(C)(C)C(=O)N4C)CC2)c1C,?,-24%,i,-25%
CCOc1ccc(N2C(=O)c3[nH]nc(-c4ccccc4)c3C2c2ccc(O)c(OC)c2)cc1 (centres undefined),?,-25%,?,?
COc1ccc2c(c1OC)C(=O)N1c3ccccc3C(=O)N(Cc3ccco3)C21 (centres undefined),nt,-21%,nt,?
Cc1cc(C(=O)N/N=C/c2c(C)[nH]n(-c3ccccc3)c2=O)n[nH]1,-9%,-15%,i,28%
C[C@@]12C[C@@]3(O)O[C@@H](O1)[C@]1(COC(=O)c4ccccc4)[C@@H]3C[C@@]12O[C@@H]1O[C@H](CO)[C@@H](O)[C@H](O)[C@@H]1O,5%,nt,nt,nt
CN(C)c1ccc(C=c2c3ccccc3n3c2c2ccccc2[n+]3C)cc1,6.3µM*,-43%,?,2.5µM*
O=C(CNc1ccc(F)cc1)N/N=C/c1c(O)ccc2ccccc12,4.5µM*,-37%,?,?
CCOC(=O)c1c(C)oc2ncnc(N3CCN(c4ccc(C)cc4C)CC3)c12,-5%,-21%,i,?
Nc1ccc2c(c1)CN1C(=O)c3ccccc3C1=N2,13µM*,nt,?,nt
Cc1ccc(NC(=O)c2ccc(-c3nn(C)c(=O)c4ccccc34)cc2)cc1,?,-5%,?,-5%
Cc1cc(C(=O)CCl)c(C)n1CCc1ccc(Cl)cc1,25µM*,18µM*,?,?
CCOc1nc(C#N)nc(N2CCOCC2)n1,nt,-11%,nt,?
Cc1cc(/C=C2\SC(=Nc3ccccc3)NC2=O)c(C)n1-c1ccc(S(N)(=O)=O)cc1,?,-51%,i,13µM*
Nc1ncnc2c1ncn2CCOc1ccccc1,13%,-25%,i,?
COc1ccc(/C=C/C(=O)c2ccc(C)c([N+](=O)[O-])c2)cc1O,-19%,20µM*,i,18µM*
O=CNc1c(Cl)cc2c(c1Cl)Cc1cc([N+](=O)[O-])ccc1-2,-6%,-32%,i,3.2µM*
Cc1ccc(C(C2=C(O)CC(C)(C)CC2=O)C2C(=O)CC(C)(C)CC2=O)s1 (centres undefined),1%,-3%,i,-10%
COc1cccc(C2=NC(C)(C)NC(c3ccccc3O)C2)c1 (centres undefined),29%,18µM*,i,?
COc1ccc2[nH]c(C)c(C(=O)CN(C)CC(OC)OC)c2c1,nt,-52%,nt,?
Cc1ccccc1-c1ocnc1C(=O)Nc1ccccc1NC(=O)c1ccccn1,-37%,-77%,?,11µM*
Nc1c(Br)cc(Br)c2cccnc12,nt,8%,nt,0%
COc1ccccc1CNc1nc(NCc2ccc(C(C)C)cc2)c2sccc2n1,32µM*,-101%,nt,?
Cc1ccc(NC(=O)c2cc3c([nH]c2=O)CC(c2ccccc2)CC3=O)cc1 (centres undefined),nt,-8%,nt,-2%
O=C(N/N=C/c1cc([N+](=O)[O-])ccc1O)c1c[nH]c2ccccc12,14µM*,-31%,i,?
CN(C)c1nc(=NCc2ccco2)ss1,nt,-74%,0.1µM*,0.32µM*
COc1ccc(OC)c(/C=C2\Cc3ccccc3C2=O)c1,nt,-32%,nt,-24%
CNC[C@@H](C)NC[C@@H](Cc1ccccc1)NCCc1ccccc1,-22%,-50%,i,-11%
